Assay outcomes (PubChem BioAssay)
Rab9 promoter act = activates the Rab9 promoter | Huh7 Rab9 promoter-luciferase reporter, luminescence, 24 h | actives 2.8% (n = 320,000) | Potency, µM (series often up to 9.22 µM), for inactives: top-dose activation, negative = inhibition, usual class: activators; further: % of control where 0% means no effect; nearly all actives have a fitted effect of over 60% in size
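Luminescence from Amplite-detected luciferase (10 minutes, ambient) reports Rab9 promoter activation. Before that, stable Rab9-luciferase Huh7 cells (1500/well, reduced-serum OP-MEM I plus 10% FBS) were exposed to compound for 24 hours at 37C.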
FLuc modulator = firefly luciferase modulation, counter-screen for miR-21 project | P08659 | purified FLuc, Km substrates, luminescence inhibition | Potency, µM (top dose mostly 57.5 µM), for the others: top-dose activity change, negative = inhibition, actives largely listed as inhibitors | actives 6.9% (n = 360,000);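 further: plate controls were vehicle for no effect and reference inhibitor for full effect; nearly all actives have a fitted effect of over 55% in size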
Target sequence (P08659 whole entry, looked up): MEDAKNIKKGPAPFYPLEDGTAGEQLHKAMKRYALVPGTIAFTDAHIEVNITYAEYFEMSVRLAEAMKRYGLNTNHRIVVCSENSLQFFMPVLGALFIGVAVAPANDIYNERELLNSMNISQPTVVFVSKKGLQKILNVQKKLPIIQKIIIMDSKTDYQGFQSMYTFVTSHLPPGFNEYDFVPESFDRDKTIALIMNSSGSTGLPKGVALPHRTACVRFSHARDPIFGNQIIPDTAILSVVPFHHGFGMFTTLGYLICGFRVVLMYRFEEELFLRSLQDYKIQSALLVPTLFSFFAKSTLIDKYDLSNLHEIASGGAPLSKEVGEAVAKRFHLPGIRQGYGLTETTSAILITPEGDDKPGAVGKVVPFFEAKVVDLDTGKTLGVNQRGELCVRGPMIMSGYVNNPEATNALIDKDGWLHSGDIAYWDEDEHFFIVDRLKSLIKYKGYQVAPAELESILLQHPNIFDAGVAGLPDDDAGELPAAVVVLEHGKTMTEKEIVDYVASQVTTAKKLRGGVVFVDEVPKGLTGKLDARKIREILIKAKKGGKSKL
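Purified P. pyralis luciferase (10nM final) with 10uM D-luciferin and 10uM ATP (Km levels) in 50mM Tris acetate pH 7.5, 10mM Mg acetate, 0.01% Tween-20, 0.05% BSA; qHTS 6-point titration, ~60 µM downward; luminescence read.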
ELG1 genotox = inducers of genotoxicity in HEK293T ELG1-luciferase cells; HEK293T ELG1-luciferase reporter, luminescence, 16 h; Potency, µM (titrated, usually from 46 µM), without a hit: at the top dose activity change, positive = activation, usual class: activators; actives 1.3% (n = 330,000); AID 504466; further: % of control where 0% means no effect; nearly all actives have a fitted effect of over 60% in size
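ELG1-luciferase HEK293T cells, 2,000/well; compound pinned in; 16 hr, 37 °C, 5% CO2; ONE-Glo, 30 min RT; luminescence on CCD imager.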
ELG1 DNA repair = inhibitors of ELG1-dependent DNA repair in HEK293T cells; HEK293T ELG1-luciferase reporter, luminescence, 16 h; DNA damage induced by 5-fluorouridine; Potency, µM (series often up to 46.1 µM), for inactives: at the top dose activity change, negative = inhibition, most hits filed as inhibitors; actives 2.3% (n = 330,000); further: on the % scale 0 is the no-effect control and ±100 the full control effect; nearly all actives have a fitted effect of over 55% in size
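DMSO vehicle served as the neutral condition. Each well held 2,000 cells given 5-fluorouridine plus compound; after 16 hr at 37 °C/5% CO2, ONE-Glo was added and luciferase measured 30 min later.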
NPC1 prom act = activates the NPC1 promoter. Huh7 NPC1 promoter luciferase reporter, 24 h. AID 485313. Potency, µM (titrated, usually from 9.22 µM), inactives show at the highest dose activation, most hits filed as activators. actives 2.4% (n = 320,000); further: % of control where 0% means no effect; nearly all actives have a fitted effect of over 60% in size
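Stably transfected Huh7 (NPC1 promoter→luciferase), 1500 cells/well in Opti-MEM + 10% FBS, 2 h settle, then compound 24 h at 37 °C. Luminescence after 10 min with Amplite reagent.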
SMN2 splice up = SMN2 splice variant enhancement; HEK293 SMN2-luciferase splicing reporter, luminescence, 30-36 h; Potency, µM (titrated, usually from 46.1 µM), for the others: at the highest dose activity change, positive = activation, hits mostly activators; actives 2.8% (n = 210,000); further: % of control where 0% means no effect; nearly all actives have a fitted effect of over 55% in size
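HEK293 cells carry an SMN2 […]–luciferase reporter in which exon 7 inclusion puts luciferase in frame. Cells were plated 10-12 h before compound addition, then incubated 30-36 h at 37C. ONE-Glo luminescence was read; sodium butyrate at 4.5 mM final served as control.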
Active calls of the source: *; ? = inconclusive; / = no result given. The list is not random: actives were taken first. Their share in the collection is about 9.3%. The call rests on the fitted dose curve; in most records, active means well fitted curve in the direction sought with a large enough effect; inconclusive means small, poorly fitted or top-dose-only effect, or another doubt; inactive means no such curve, though single readings can be large; an effect the other way counts as inactive or inconclusive. Potency means the concentration at half of the fitted maximal effect.

SMILES	Rab9 promoter act	FLuc modulator	ELG1 genotox	ELG1 DNA repair	NPC1 prom act	SMN2 splice up
Cc1cc2oc(=O)cc(CSc3nnc(-c4cccs4)o3)c2cc1C(C)C	3%	3%	-4%	?	-1%	-64%
N#Cc1ccc(S(=O)(=O)N2CCN(C(=O)C3CC(=O)N(c4ccc5c(c4)OCCO5)C3)CC2)cc1 (centres undefined)	1%	/	-2%	8%	1%	/
O=C(NC1CCCCC1)C(c1ccc(F)cc1)N(Cc1ccco1)C(=O)c1csnn1 (centres undefined)	1%	0%	-2%	-6%	-5%	/
Cc1cccc(Cc2nnc(CCC(=O)N(C)CCc3ccccc3)o2)c1	4µM*	7.6µM*	18µM*	?	3.5µM*	/
CSc1nnc2c(n1)c(C)nn2-c1cccc(C)c1	-5%	13µM*	1%	?	3%	14%
CC(=O)N1CCc2c(sc(NC(=O)c3ccc([N+](=O)[O-])o3)c2C#N)C1	4µM*	?	?	?	?	11µM*
Cc1cc(N/N=C/c2ccccc2)nc(N2CCOCC2)n1	1%	12µM*	9%	0%	5%	/
C/C(CC(=O)Nc1ccc(Cl)cc1)=N\NC(=O)C(=O)N1CCCCC1	-4%	-14%	9%	?	2%	/
Cc1ccc(/C=N/c2sc(Cc3ccccc3)c(C)c2C(N)=O)o1	2%	-6%	0%	-1%	0%	22%
O=C(O)c1cc(N/N=C/c2ccc(-c3ccc(F)cc3)o2)ccc1Cl	?	9.5µM*	?	?	?	/
CCc1ccc(-n2cccc2/C=C2/C(=N)N3C(=NC2=O)SN=C3S(C)(=O)=O)cc1	3%	17µM*	0%	-11%	-3%	-10%
CN(C(=O)COC(=O)CN1C(=O)c2cccc([N+](=O)[O-])c2C1=O)c1ccccc1	-1%	5%	-2%	8%	0%	/
Cc1cc2cc(CN(CCN3CCOCC3)C(=O)Nc3ccccc3F)c(=O)[nH]c2cc1C	10%	4%	-3%	?	0%	/
O=C(Nc1ccc(C(=O)c2ccc(C(=O)O)c(C(=O)O)c2)cc1)c1ccccc1	15%	11µM*	-9%	3%	2%	/
COc1cc(C=O)ccc1OCCOCCOc1cc(C)ccc1Cl	-3%	-12%	-3%	-20%	-1%	/
CN(C)S(=O)(=O)c1cccc(-c2cn3cccnc3n2)c1	13%	0%	-2%	?	-4%	-4%
O=C(/C=C/c1ccc2c(c1)OCO2)Nc1nc2ccc(F)cc2s1	1.4µM*	?	?	?	1.8µM*	/
CN1CCN(C(=O)c2ccc(CS(=O)(=O)c3c(Cl)cccc3Cl)o2)CC1	1%	2%	4%	-2%	-8%	14%
O=C(CNC(=O)c1ccc(Br)cc1)Nc1ccc2c(c1)CCC2	/	/	1%	13%	/	/
Cn1cccc1C(=O)C(=O)Nc1cccc(Cl)c1Cl	22%	2.4µM*	?	?	5%	25µM*
Cc1ccc2nc(NCc3ccccc3)[nH]c2c1	?	9.5µM*	11µM*	?	22%	8.9µM*
COc1cccc(-c2cn3nc4c(nc3n2)CCCC4)c1	0.71µM*	0.76µM*	?	?	0.63µM*	1.6µM*
O=C(CN1CCC(n2nnc3cc(F)ccc32)CC1)N1CCc2ccccc2C1	-3%	1%	-5%	21µM*	1%	-15%
Cc1cc(C)cc(-n2cccc2/C=C2/C(=N)N3C(=NC2=O)SN=C3S(C)(=O)=O)c1	3%	13µM*	-3%	-16%	-6%	-20%
CC(=O)Nc1ccc(S(=O)(=O)N2CCC(N3CCCC3)CC2)cc1	-9%	-1%	6%	-1%	-4%	/
COc1ccc(CCNC(=O)c2ccc3c(c2)nc2n3CCCCC2)cc1OC	/	-20%	/	/	/	/
Cc1csc(Nc2ccc(Cl)cc2)n1	?	12µM*	?	?	?	?
